Hits are enriched below; roughly 1% of the tested compounds scored in any of these assays.
E-sel TNF inh: TNF alpha driven E-selectin expression inhibition; HUVEC TNFa-induced E-selectin immunofluorescence, high content; inhibition, % at 2 µM; 0.71% of 120,000 active; AID 1246;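 active = inhibition above the batch mean plus 3 SD, and confirmed as a hit on visual image review, cut at about 43% in these data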
TNFa cytotox: toxic to HUVEC cells under TNF alpha stimulation | HUVEC TNFalpha-stimulated, Hoechst cell count, imaging | 0.17% of 93,000 active | cell count reduction, % at 2 µM;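 active = cell count reduction exceeding the screen mean by over 5 SD, scaled to untreated wells per plate, cut at about 78% in these data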;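 note: cells counted after 24 h of TNF alpha exposure following the 1 h pretreatment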
VCAM1 TNFa inh: reduces TNF alpha induced VCAM1 expression in HUVEC; 0.48% of 95,000 active; inhibition, % at 2 µM; HUVEC TNFa-induced VCAM-1 immunofluorescence, high-content imaging; AID 802;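 active = inhibition above the batch mean plus 3 SD, with images confirmed as a hit by eye, cut at about 37% in these data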
cytoskel mod: alters cytoskeleton assembly in HUVEC cells; HUVEC TNFa F-actin phalloidin imaging, high content; inhibition, % at 2 µM; 0.18% of 91,000 active;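 active = inhibition above the batch mean plus 3 SD and confirmed as a hit by visual image inspection, cut at about 30% in these data, passing the limit was not always enough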
Each line names hits and unclear results; the compound was inactive in the other large screens.

CCN1CCN(Cc2cc(Br)cc(OC)c2O)CC1	none
Cn1cccc1/C=C1\C(=O)NC(=O)N(CCC2=CCCCC2)C1=O	E-sel TNF inh 77 (no result: TNFa cytotox, VCAM1 TNFa inh, cytoskel mod)
O=C(CN1CCCCC1)NCC(=O)Nc1ccc(Br)cc1C(=O)c1ccccc1	none
CCNc1ccc(P(=S)(N(C)C)N(C)C)cc1	none
CCOC(=O)Cn1cc(C(=O)c2ccccc2F)c2ccccc21	none
CN1C(=O)/C(=C/c2cccn2-c2ccc3ccccc3c2)C(=O)NC1=S	E-sel TNF inh 79
CCN1CCN(Cc2cc(OC)c(OC)cc2[N+](=O)[O-])CC1	E-sel TNF inh 100
O=C(CN1CC=C(c2ccccc2)CC1)Nc1c(Cl)cccc1Cl	none (no result: TNFa cytotox, VCAM1 TNFa inh, cytoskel mod)
CCc1ccc(N2C(=O)NC(=O)/C(=C/c3cccn3CCOc3ccc(C(C)CC)cc3)C2=O)cc1 (centres undefined)	E-sel TNF inh 80 (no result: TNFa cytotox, VCAM1 TNFa inh, cytoskel mod)
CC1CN(c2cc([N+](=O)[O-])ccc2Cl)CC(C)N1 (centres undefined)	E-sel TNF inh 100 (no result: TNFa cytotox, VCAM1 TNFa inh, cytoskel mod)
CN1CCN(Cc2cc(C(C)(C)C)c(O)c(C(C)(C)C)c2)CC1	none (no result: TNFa cytotox)
CN1CCC2(CC1)N=C(c1ccc(F)cc1)C(=S)N2	none (no result: TNFa cytotox, VCAM1 TNFa inh, cytoskel mod)
CC(=O)OC(C)(C)/C=C/C(=O)[C@](C)(O)[C@H]1[C@H](O)C[C@@]2(C)[C@@H]3CC=C4[C@H](C[C@H](O)C(=O)C4(C)C)[C@]3(C)C(=O)C[C@]12C	E-sel TNF inh 60 (no result: TNFa cytotox, VCAM1 TNFa inh, cytoskel mod)
COc1ccc(C(=O)C2(C)N(O)C(C)C(c3cccs3)=[N+]2[O-])cc1 (centres undefined)	E-sel TNF inh 58
C/C(=N\NC(=S)Nc1ccccc1)c1c(O)n(C)c(=O)n(C)c1=O	none (no result: TNFa cytotox, VCAM1 TNFa inh, cytoskel mod)
CN(C)CC1CSCCC1(O)c1ccc(Cl)cc1 (centres undefined)	E-sel TNF inh 42
CCOc1ccccc1N1C(=O)NC(=O)C(CCc2ccncc2)(CCc2ccncc2)C1=O	cytoskel mod 33
CC(N)Cc1c[nH]c2ccc(Cl)cc12 (centres undefined)	VCAM1 TNFa inh 39
O=C1NC(=O)N(CCC2=CCCCC2)C(=O)/C1=C\c1cccs1	none (no result: TNFa cytotox, VCAM1 TNFa inh, cytoskel mod)
O=c1[nH]c(=S)n(C2CC2)c(O)c1C=Nc1cccc(C(F)(F)F)c1	none (no result: TNFa cytotox, VCAM1 TNFa inh, cytoskel mod)
O=C1C2CCCN2C(c2cccnc2)N1c1ccc(Cl)c(Cl)c1 (centres undefined)	VCAM1 TNFa inh 75
CCCCC12CNCC(C)(CNC1)C2=O	E-sel TNF inh 100
CCC12CN3CCN(CC(C3)C1O)C2 (centres undefined)	none
O=C(Nc1nc(-c2ccccc2)c(-c2ccccc2)s1)c1ccc(S(=O)(=O)N(CCCl)CCCl)cc1	E-sel TNF inh 60 (no result: TNFa cytotox, VCAM1 TNFa inh, cytoskel mod)
CC(c1ccccc1F)n1cc(C(=O)Nc2ccc3nc[nH]c3c2)nn1 (centres undefined)	TNFa cytotox 80 (no result: E-sel TNF inh)
CN(C)CC1CSCCC1(O)c1ccccc1Cl (centres undefined)	none
O=C(C1CCN(S(=O)(=O)N2CCOCC2)CC1)N1CCC2(CC1)OCCO2	none
CCN1/C(=C\C=C\C2=[N+](CC)c3ccccc3C2(C)C)C(C)(C)c2ccccc21	VCAM1 TNFa inh 88
CN(C)P1(N(C)C)=NC(C(F)(F)F)=NC(C(F)(F)F)=N1	none (no result: TNFa cytotox, VCAM1 TNFa inh, cytoskel mod)
O=C1CC(=O)N(c2ccc3c(c2)OCO3)C(=O)N1	none

Assay outcomes as filed in PubChem.
